In PubChem BioAssay:
The source made the active and inactive calls. How the calls were made is not given here.

Biological target: Pantothenate synthetase (Mycobacterium tuberculosis (strain ATCC 25618 / H37Rv)) (UniProt P9WIL5)
Assay: Recombinant Mtb pantothenate synthetase (PanC) inhibitors, coupled enzyme, confirmatory (AID 375);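 further: 0% = full reaction with vehicle and 100% = no enzyme background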
Conditions: coupled enzyme assay; at 10 µM, active compounds read high

Sequence of Pantothenate synthetase (Mycobacterium tuberculosis (strain ATCC 25618 / H37Rv)) (P9WIL5 whole entry, looked up): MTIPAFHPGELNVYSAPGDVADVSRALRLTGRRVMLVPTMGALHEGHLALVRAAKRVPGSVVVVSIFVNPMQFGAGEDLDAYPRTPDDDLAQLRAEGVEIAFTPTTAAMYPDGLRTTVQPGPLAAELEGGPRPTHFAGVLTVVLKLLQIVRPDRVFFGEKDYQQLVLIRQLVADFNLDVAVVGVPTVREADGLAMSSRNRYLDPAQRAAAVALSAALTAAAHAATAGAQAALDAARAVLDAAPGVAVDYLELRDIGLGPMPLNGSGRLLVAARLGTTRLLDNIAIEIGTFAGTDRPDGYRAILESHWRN

Row | Structure (SMILES) | inhibition
1 | COc1ccccc1-c1nc(SCc2ccccn2)n[nH]1 | 0% (inactive)
2 | NNC(=O)c1ccncc1 | 0% (inactive)
3 | CCOC(=O)CSc1nc2ccccc2n2cnnc12 | 0% (inactive)
4 | COc1ccc(-c2cc3ccc(OCc4nn[nH]n4)cc3oc2=O)cc1 | 7% (inactive)
5 | COc1cccc(N2CCN(CC(=O)NCc3cccs3)CC2)c1 | 3% (inactive)
6 | Cc1c(NC(=O)C2CCCCN2S(=O)(=O)c2ccc(Cl)cc2)c(=O)n(-c2ccccc2)n1C (stereo not given) | 0% (inactive)
7 | Cc1[nH]nc(N=CC2=C(O)CC(C)(C)CC2=O)c1-c1ccc(Cl)cc1 | 0% (inactive)
8 | COc1ccccc1N1CCN(c2nc3ccccc3nc2C(C#N)C(=O)OC(C)C)CC1 (stereo not given) | 1% (inactive)
9 | COc1ccc(Cl)cc1NC(=O)CSc1nncn1-c1cccnc1 | 9% (inactive)
10 | COc1ccc(-c2nn3c(-c4ccncc4)nnc3s2)cc1OC | 0% (inactive)
11 | COCCCN(Cc1ccccn1)S(=O)(=O)Cc1ccccc1 | 0% (inactive)
12 | CCOC(=O)CNS(=O)(=O)c1c(C)noc1C | 0% (inactive)
13 | Cc1csc(NC(=O)C(Cc2ccccc2)n2cccc2)n1 (stereo not given) | 5% (inactive)
14 | COc1ccc(OC)c(C(=O)c2coc3ccc(O)c(CN4CCOCC4)c23)c1 | 0% (inactive)
15 | O=C(Oc1ccc(Cl)cc1N1C(=O)CCC1=O)c1ccco1 | 6% (inactive)
16 | N#Cc1ccccc1Cn1c(=O)n(Cc2ccc(C(=O)NCc3ccco3)cc2)c(=O)c2ccccc21 | 0% (inactive)
17 | COc1ccc(OC)c(S(=O)(=O)N2CCN(c3c(C)cccc3C)CC2)c1 | 1% (inactive)
18 | CSc1ccc(-c2nc(CSCC(=O)N3CCOCC3)c(C)o2)cc1 | 0% (inactive)
19 | Cc1ccccc1-c1nc(CS(=O)(=O)CC(=O)NCc2ccccc2)c(C)o1 | 0% (inactive)
20 | CCCC1(C(=O)OCC)NC(c2ccc(N(C)C)cc2)C2C(=O)N(c3ccc(F)cc3)C(=O)C21 (stereo not given) | 3% (inactive)

Row | Structure (SMILES) | inhibition
21 | CCN(CC)S(=O)(=O)c1ccc(NC(=O)CN(c2cccc(F)c2)S(C)(=O)=O)cc1 | 3% (inactive)
22 | COc1ccccc1N1CCN(C(=O)c2ccc3nc(-c4ccco4)c(-c4ccco4)nc3c2)CC1 | 9% (inactive)
23 | Cc1ccc(NC(=O)Cn2cccc2)cc1Cl | 0% (inactive)
24 | COc1ccc(OC)c(CNC(=O)COc2cc(=O)n(C)c3ccccc23)c1 | 0% (inactive)
25 | CCOC(=O)Cc1csc(NC(=O)CSc2nnc(C(C)C)n2CC)n1 | 0% (inactive)
26 | Cn1nc(-c2ccc(C(=O)NCC3CCCO3)cc2)c2ccccc2c1=O (stereo not given) | 4% (inactive)
27 | Cc1noc(C)c1CSc1nnc2n(-c3ccccc3)c(=O)c3ccccc3n12 | 0% (inactive)
28 | COc1ccc(CN(C2CCCC2)S(=O)(=O)c2ccc(-n3cnnn3)cc2)cc1OC | 0% (inactive)
29 | Nc1nc(F)nc2c1ncn2[C@@H]1O[C@H](CO)[C@@H](O)[C@@H]1O | 0% (inactive)
30 | COc1cc(C(=O)Nc2cc(-c3ccccc3)[nH]n2)cc(OC)c1OC | 5% (inactive)
31 | CCc1ccc(NC(=O)CS(=O)CC(=O)NC(C)CCc2ccco2)cc1 (stereo not given) | 2% (inactive)
32 | CCn1c(C(=O)N2CCC(C(=O)N3CCN(c4ccccn4)CC3)CC2)cc2sccc21 | 7% (inactive)
33 | CSC(=O)CC(=O)NC(=O)c1ccccc1 | 1% (inactive)
34 | COc1ccc(N2CCN(Cc3nc4ccccc4c(=O)[nH]3)CC2)cc1 | 0% (inactive)
35 | COc1ccc(S(=O)(=O)NCCC(=O)NC2CCCCCCC2)cc1 | 0% (inactive)
36 | COc1cc(Br)cc(/C=N/c2ncn[nH]2)c1O | 5% (inactive)
37 | CC(C)c1ccc(NC(=O)C2CC(=O)N(C(C)C)C2)cc1 (stereo not given) | 5% (inactive)
38 | Cn1c(=O)c2c(nc(NCCc3ccccc3)n2CC(=O)NCCc2ccccc2)n(C)c1=O | 0% (inactive)
39 | CCOCCCNC(=O)Cn1ncc2c(=O)oc3ccccc3c21 | 0% (inactive)
40 | CCC(=O)Nc1ccc(F)c(Cl)c1 | 6% (inactive)
